Assay outcomes (PubChem)
DT40 TDP1 no CPT = qHTS for Inhibitors of human tyrosyl-DNA phosphodiesterase 1 (TDP1): qHTS in cells in absence of CPT | DT40 Tdp1-/- hTDP1 cells, no CPT, ATP luminescence, 48 h | Potency, µM (top dose mostly 46.2 µM), for the others: top-dose activity change, negative = growth inhibition, hits mostly inhibitors | 420,000 tested, 15% active | AID 686978, 2013; further: potency means the concentration at half of the fitted maximal effect; nearly all actives have a fitted effect of over 55% in size
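Camptothecin absent (DMSO only). Human TDP1-complemented DT40 knockout cells, 400 cells/well, 37 °C for minimum 48 hr; ATP measured via CellTiter-Glo, 30 min dark incubation, luminescence.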
IL1B secr inh = qHTS for Inhibitors of Inflammasome Signaling: IL-1-beta AlphaLISA Primary Screen | THP-1 LPS/ATP IL-1B secretion, AlphaLISA, 16 h; active compounds read low | activity change, % at 57.5 µM | 360,000 tested, 4.7% active; in the data active means activity change below about -50%; inconclusive means mostly about -30% to -49%
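Secreted IL-1B measured by AlphaLISA bead assay after 16 h compound exposure of THP-1 cells; compounds (final up to 57.5 uM) added 1 h before LPS (250 ng/mL) and ATP (1.25 mM) stimulation; lower signal means less secretion.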
TDP1 cell CPT = qHTS for Inhibitors of human tyrosyl-DNA phosphodiesterase 1 (TDP1): qHTS in cells in presence of CPT; chicken DT40 Tdp1-/-;hTDP1 cells + 20 nM CPT, ATP luminescence, 48 h; Potency, µM (series often up to 46.2 µM), for inactives: at the highest dose activity change, negative = growth inhibition, most hits filed as inhibitors; 420,000 tested, 12% active; further: potency means the concentration at half of the fitted maximal effect; nearly all actives have a fitted effect of over 55% in size
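Chicken DT40 Tdp1-/- cells complemented with human TDP1, 400 cells/well, exposed to compounds plus 20 nM camptothecin for at least 48 h at 37 C; viability read as ATP content by CellTiter-Glo luminescence.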
uPA generation = qHTS for Inhibitors of Cell Surface uPA Generation | cell surface uPA generation assay, qHTS | Potency, µM (highest dose often 38.3 µM), inactives show at the top dose activity change, negative = inhibition, hits mostly inhibitors | 330,000 tested, 0.31% active | AID 540303, 2011; active means well fitted inhibition curve with a large enough effect; inconclusive means small, poorly fitted or top-dose-only effect; inactive means no such curve, though single readings can be large or run the other way; tested in mouse RAW 264.7 cells; further: potency means the concentration at half of the fitted maximal effect; nearly all actives have a fitted effect of over 55% in size
HT1080-NT tox = qHTS for induction of synthetic lethality in tumor cells producing 2HG: qHTS for the HT-1080-NT fibrosarcoma cell line | HT-1080-NT fibrosarcoma viability, CellTiter-Glo ATP luminescence, 48 h | 360,000 tested, 1.6% active | Potency, µM (titrated, usually from 46.1 µM), without a hit: at the highest dose activity, negative = less viability, hits mostly cytotoxic;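 further: NT is the 2HG producing partner of a matched IDH1 knockdown line; potency means the concentration at half of the fitted maximal effect; 0% = DMSO-treated cells and -100% = media-only wells without cells; nearly all actives have a fitted effect of over 55% in size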
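Viability by CellTiter-Glo luminescence after 48 h compound exposure at 37C of HT-1080-NT cells (750/well, RPMI, 5% FBS). % activity scaled between DMSO wells and medium-only wells, then curve-fitted and categorized by curve class.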
HT1080 IDH1KD tx = qHTS for induction of synthetic lethality in tumor cells producing 2HG: qHTS for the HT-1080-IDH1KD cell line | HT-1080 IDH1 knockdown viability, ATP luminescence, 48 h | Potency, µM (top dose mostly 46.1 µM), for inactives: top-dose activity, negative = toxicity, actives largely listed as cytotoxic | 360,000 tested, 2% active | AID 686971, 2013;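 further: potency means the concentration at half of the fitted maximal effect; 0% = DMSO wells and -100% = cell-free medium wells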
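Using the IDH1-knockdown HT-1080 line run in the same batch and compound series as the NT line, viability after 48 h at 37 °C was determined by CellTiter-Glo luminescence and expressed as % activity.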
An asterisk follows results filed as active; ? = inconclusive; · = not tested or not shown. Rows were chosen to be rich in hits. Some 19% of all compounds tested hit in one or more screens of this group. Unless noted, the call rests on the fitted dose curve; in most records, active means well fitted curve in the direction sought with a large enough effect; inconclusive means small, poorly fitted or top-dose-only effect, or another doubt; inactive means no such curve, though single readings can be large; an effect the other way counts as inactive or inconclusive. Unless noted, on the % scale 0 is the no-effect control and ±100 the full control effect.

SMILES	DT40 TDP1 no CPT	IL1B secr inh	TDP1 cell CPT	uPA generation	HT1080-NT tox	HT1080 IDH1KD tx
CCCCCOc1ccc(NC2=CC(=O)CCC2)cc1	?	-4	?	-15%	-2%	-11%
Clc1ccccc1CSC1=NCCN1	-6%	-1	-18%	-5%	-2%	0%
Cc1ccc(NC(=O)CSc2nc3sc(C)cc3c(=O)n2C)cc1	?	37	?	-4%	-6%	-2%
COc1ccc(S(=O)(=O)n2cccc2)cc1	-4%	-18	-5%	3%	15%	5%
CCN(CC)CCNC(=S)Nc1ccc2nc(N3CCN(C)CC3)cc(C)c2c1	16µM*	-51*	26µM*	8%	?	-20%
Cc1nc(N2CCN(c3ccccn3)CC2)c2c(C)c(C(=O)Nc3ccc(F)cc3F)sc2n1	13µM*	-21	16µM*	1%	5%	2%
O=S(=O)(Nc1ccc(-c2ccc(N3CCCCCC3)nn2)cc1)c1ccc(C(F)(F)F)cc1	?	·	12µM*	·	·	·
CCOC(=O)/C=C/C(=O)Nc1nccs1	3.7µM*	-86*	7.3µM*	-6%	-17%	-7%
Cc1ccc2nc(-c3c[nH]c4ccccc34)c(Nc3ccccc3C)n2c1	3.3µM*	·	16µM*	·	·	·
O=C(/C=C/c1ccccc1Br)c1ccc2c(c1)OCO2	23µM*	-19	21µM*	-5%	?	?
NC1=NC(=O)C(c2ccccc2)(c2ccccc2)S1	?	21	-3%	9%	1%	15%
CCNc1ncc2nc(-c3ccc(Cl)cc3)c(=O)n(Cc3cccs3)c2n1	-15%	·	-18%	·	·	·
Cc1cc(C)cc(NC(=S)NCc2ccc3[nH]c4c(c3c2)CCCC4)c1	16µM*	?	?	8%	-20%	-23%
O=C(OC1CCOC1=O)c1cc(S(=O)(=O)N2CCOCC2)c(Cl)cc1Cl (configuration not stated)	3%	-12	2%	6%	6%	14%
Cc1cc(Sc2nnc(N)s2)c2ccccc2n1	2.9µM*	-113*	1.8µM*	3.2µM*	?	?
COc1ccc(OC)c(Nc2nc(NCc3ccco3)nc(N)c2[N+](=O)[O-])c1	?	·	-6%	2%	-3%	-2%
[O-]C(=C(C(=S)Nc1cccc2ccccc12)[n+]1ccccc1)c1ccc2c(c1)OCCO2	?	16	-15%	0%	3%	-2%
COc1cc(OC)cc(-c2cc3nc(C)c(CCC(=O)NCCc4cccc(C)c4)c(C)n3n2)c1	?	·	16µM*	·	·	·
CCOc1ccc(-n2c(=O)c3c(C)c(C(=O)N(C)C)sc3n(CC(=O)Nc3c(C)cc(C)cc3C)c2=O)cc1	-18%	·	-29%	·	·	·
CCCNC(=O)c1c(NC(=O)c2ccccc2F)sc2c1CCCCC2	-4%	·	3%	·	·	·
Cc1ccn2c(=O)cc(COc3ccc(NC(=O)COc4ccc(Cl)cc4)cc3)nc2c1	-1%	·	-2%	·	·	·
CCc1ccc(NC(=O)Cn2c(SC)nc3ccccc32)cc1	?	17	?	9%	-11%	-1%
CN1CCN(c2nc3ccccc3nc2C(C#N)C(=O)OC2CCCCC2)CC1 (configuration not stated)	?	?	29µM*	-2%	-6%	2%
C=CCN(CC(O)c1cccc([N+](=O)[O-])c1)C(C)CCc1ccccc1 (configuration not stated)	21µM*	-11	?	1%	-13%	?
CC(=O)Nc1ccc(S(=O)(=O)N2CCCC2)cc1	-21%	-5	?	0%	0%	8%
SMILES	DT40 TDP1 no CPT	IL1B secr inh	TDP1 cell CPT	uPA generation	HT1080-NT tox	HT1080 IDH1KD tx
O=[N+]([O-])c1ccc(O)c(/C=N/Nc2ccccn2)c1	1.5µM*	-101*	1.3µM*	-12%	12µM*	10µM*
Cc1nn(-c2ccccc2)c(Cl)c1/C=C(\C#N)C(=O)NC(C)C	?	-102*	1%	-20%	-16%	-11%
COc1cc(O)cc2c1[C@@H]1Oc3c(ccc(O)c3CC=C(C)C)[C@@H]1CO2	23µM*	-4	18µM*	13%	0%	1%
O=C(NCc1ccccc1)c1ccc(CSc2nc3cccnc3n2Cc2ccccc2)cc1	18µM*	·	4.6µM*	·	·	·
O=C(CSc1ncc(-c2ccccc2)[nH]1)Nc1ccccc1	?	-10	?	-1%	0%	15%
CCOc1ccc(CCNC(=O)c2cc3sc(CC)cc3n2C)cc1OCC	12µM*	·	15µM*	·	·	·
CC(=O)N1c2ccccc2C2CCCC[C@H]21 (some centres not stated)	?	31	?	1%	5%	7%
CCN1C(C(=O)c2ccccc2)=C(OC(=O)c2ccc(Cl)cc2)c2ccccc2S1(=O)=O	23µM*	·	?	·	·	·
COc1cc(C(=O)NCC2(N(C)C)CCCCC2)ccc1OCc1ccccc1	?	-17	9%	-5%	?	9.2µM*
CCOc1ccc(C2CC(c3ccc(F)cc3)n3ncnc3N2)cc1 (configuration not stated)	21µM*	-12	?	19%	4%	3%
COc1ccc(C)cc1N(C(=O)c1ccc(F)cc1)c1nc2ccccc2s1	16µM*	-16	?	-5%	12%	-12%
CCOC(=O)[C@]12CCCC=C1N(Cc1ccc3c(c1)OCO3)C(=O)[C@H](CC(=O)NCCC(C)C)C2	?	-5	?	·	-11%	-7%
O=c1cnc2cnc(N3CCNCC3)nc2n1Cc1cccs1	-19%	·	-4%	·	·	·
Cc1ccc(S(=O)(=O)Nc2ccc3c(c2)OCCO3)cc1	?	-8	-25%	4%	-8%	-20%
